# Laboratory results from publication PMC10726135, “HNF4α isoforms regulate the circadian balance between carbohydrate and lipid metabolism in the liver”.
# The full ranking holds about 18,000 sequences; the median of “log2 normalized intensity” is about 0.39, and the highest 2% start at about 6.6. Many of the other results were omitted from the sample, so the highest values are more common in it than they were.
# Molecular target: T1, HNF4alpha2 (COS-7 nuclear extract) (Homo sapiens, UniProt P41235 1-474)
# T1 sequence: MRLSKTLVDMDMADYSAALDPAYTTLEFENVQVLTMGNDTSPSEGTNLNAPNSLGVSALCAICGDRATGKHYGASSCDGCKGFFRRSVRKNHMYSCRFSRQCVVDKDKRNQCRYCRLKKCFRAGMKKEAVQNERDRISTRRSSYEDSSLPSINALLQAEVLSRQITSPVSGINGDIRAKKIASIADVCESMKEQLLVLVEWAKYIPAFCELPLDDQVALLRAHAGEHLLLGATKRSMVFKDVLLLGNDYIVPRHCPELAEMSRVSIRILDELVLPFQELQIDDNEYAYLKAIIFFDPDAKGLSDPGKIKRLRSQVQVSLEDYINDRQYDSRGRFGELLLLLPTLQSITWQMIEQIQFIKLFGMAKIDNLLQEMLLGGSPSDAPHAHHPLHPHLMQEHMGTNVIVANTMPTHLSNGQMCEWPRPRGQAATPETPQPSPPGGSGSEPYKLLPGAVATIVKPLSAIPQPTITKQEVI
# Experiment: protein-binding microarray; COS-7 nuclear extract on double-stranded Agilent 4x180k PBM; binding buffer, salt, pH and temperature not given in the material; high values mean tight binding
# Conditions: chain copies: 2; label: 3' end of strand 1 on the slide; dsDNA, one strand shown
# Method in brief: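 The binding signal is Agilent software's gProcessedSignal after background correction and normalization. Arrays were a custom Agilent SurePrint G3 4x180k design of double-stranded ~60-nt oligonucleotides with ~44,000 test sequences in quadruplicate, probed with nuclear extracts of COS-7 cells transiently expressing a human HNF4α isoform. Scans were made at 2-µm resolution on an Agilent G2565CA scanner.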
row,Sequence,binding signal [log2 normalized intensity]
1,GGGTCCTGGCAGCACCTGAAGAATTTGGACGCCTAGGGAGATTAGAGTATCGGTCGA,1.23
2,CGACCTCCCCGTCACCCTCCCCGCCACCCCGCCTAGGGAGATTAGAGTATCGGTCGA,6.67
3,GAGACAGCTCCACAGCTGGACTTTGGCTGCGCCTAGGGAGATTAGAGTATCGGTCGA,5.41
4,GTGAGGGAGGAGACTTTGACCTCTGCTAGGGCCTAGGGAGATTAGAGTATCGGTCGA,5.43
5,CCCTCCTTAAGACCTAGATGGAATGTTGTGGCCTAGGGAGATTAGAGTATCGGTCGA,1.29
6,ACTTTGCCTTTTGGCTAAAGTCCAAATTCCGCCTAGGGAGATTAGAGTATCGGTCGA,5.14
7,TTGTACTCAGTATGTGCTGACTGACTCCTGGCCTAGGGAGATTAGAGTATCGGTCGA,0.992
8,CTACAGGTATGCCTTTGAAGAGTACAGCCTGCCTAGGGAGATTAGAGTATCGGTCGA,-0.571
9,AGACCCTTATCAGTAGTTCTCCTTTCTGCCGCCTAGGGAGATTAGAGTATCGGTCGA,1.39
10,GCAGTTCCTGATCTTTGACCTGGAGCATGAGCCTAGGGAGATTAGAGTATCGGTCGA,4.61
11,GGGGAGGTCAACCAGGGAAATTACCCTCTAGCCTAGGGAGATTAGAGTATCGGTCGA,-0.241
12,CAGTTGACCTTTGAACACCACAAGTTTGAAGCCTAGGGAGATTAGAGTATCGGTCGA,6.31
13,CCCGGCAGATCAGGGTCAGGCTGTGGTACGGCCTAGGGAGATTAGAGTATCGGTCGA,0.662
14,AGTTTGGTGGACTTTGGCCGTGAAGCCGTCGCCTAGGGAGATTAGAGTATCGGTCGA,6.2
15,TGCCCAGCTTGAATCACTCACTGACCTCTTGCCTAGGGAGATTAGAGTATCGGTCGA,3.98
16,CCCTCAGCAACTGCAAGGCTGACCCGTGAAGCCTAGGGAGATTAGAGTATCGGTCGA,1.4
17,ATATTAACCTTTGCCCCAGCTGTCACCCAGGCCTAGGGAGATTAGAGTATCGGTCGA,5.03
18,GCAGAAATCAACTGCCCTCTGCCTTTCAGGGCCTAGGGAGATTAGAGTATCGGTCGA,-0.661
19,CCCGGCAGCCCTGCTCCCCGCCTTGGCCTCGCCTAGGGAGATTAGAGTATCGGTCGA,1.56
20,TTCATTCTTTAAGGACCACATCAAAGGTCAGCCTAGGGAGATTAGAGTATCGGTCGA,4.7
21,TGGGTATGTCTGTAGGTAAGCACAAAGTACGCCTAGGGAGATTAGAGTATCGGTCGA,1.92

row,Sequence,binding signal [log2 normalized intensity]
1,AGGTCAGGGAGTAGGTTTGATTTGTGAAAGGCCTAGGGAGATTAGAGTATCGGTCGA,0.942
2,GCAGGGGATGCCCTTTGACCTCTGCTTCCTGCCTAGGGAGATTAGAGTATCGGTCGA,8.18
3,CGAGTCAAGGGTCAATCCTCTCTTTGGAATGCCTAGGGAGATTAGAGTATCGGTCGA,2.31
4,TTAAATCCTATCCTAGGGTTAAAGTCTACAGCCTAGGGAGATTAGAGTATCGGTCGA,4.31
5,ATCCTTACACAGCAGCTTTAGTCAGAGATTGCCTAGGGAGATTAGAGTATCGGTCGA,-0.896
6,CAAAGCATAGCAAGAGTGACCTTTGCTCCAGCCTAGGGAGATTAGAGTATCGGTCGA,8.97
7,TGTAATAAGGAGTTGTGTGATAAGGAGGGCGCCTAGGGAGATTAGAGTATCGGTCGA,0.534
8,TCAGAGGAATGTCTGACCAACCTGTCCAAAGCCTAGGGAGATTAGAGTATCGGTCGA,0.136
9,TCCTGCCTTGGAGAAGTGAACTTTGCCCTCGCCTAGGGAGATTAGAGTATCGGTCGA,10.2
10,CTGGTCGACCTCCCCGTCACCCTCCCCGCCGCCTAGGGAGATTAGAGTATCGGTCGA,6
11,TTCCAAAGGTCACCCGTATTCCTTAGCTTAGCCTAGGGAGATTAGAGTATCGGTCGA,1.6
12,CGCCCCCCAGCGGAAGTCCAGTGGTGTCTTGCCTAGGGAGATTAGAGTATCGGTCGA,3.33
13,CCCACCCCCACGCCCCCCAGCGGAAGTCCAGCCTAGGGAGATTAGAGTATCGGTCGA,6.97
14,TGGTGGGGAATGCTAGGACTCATTCTCCCCGCCTAGGGAGATTAGAGTATCGGTCGA,0.442
15,ATTTTCCCACTTGTATGTCCAAGGGTCACTGCCTAGGGAGATTAGAGTATCGGTCGA,4.44
16,AGAAGCCACTGCGACCTTTGCCCTCCCTAAGCCTAGGGAGATTAGAGTATCGGTCGA,7.38
17,GAGCTCAGTCACAGCAGTGGACTTTGACCTGCCTAGGGAGATTAGAGTATCGGTCGA,11.2
18,CACTGGCTCTGGGGTCAAAGTCCCCTGAGCGCCTAGGGAGATTAGAGTATCGGTCGA,7.16
19,GTCTTAGGGACTAAGCTTGTAGACCAAGGAGCCTAGGGAGATTAGAGTATCGGTCGA,0.172
20,CTGACCTCAAGTGACCTTTGACCTCTGGCCGCCTAGGGAGATTAGAGTATCGGTCGA,11
21,AAGAGTCAAAGGGCAAAGGAATAAAATAGCGCCTAGGGAGATTAGAGTATCGGTCGA,-0.272
